Test results taken from PubChem BioAssay AID463173 (ICCB-Longwood Screening Facility, Harvard Medical School, 2010).
In all, about 52,000 compounds went through this assay and about 4,300 (8.3%) were called active. Cut-off read from the data, not from the text of the source: active = survival mostly below about 52% (no sharp cut-off); inactive = mostly above about 56%. The full list was thinned out, with actives kept by preference.

These compounds were tested on DeltatarO mutant (assay: S. aureus survival, RN4220 and DeltatarO strains – OD600, teichoic acid synthesis inhibitors, primary screen (AID 463173)). Details: S. aureus RN4220 wild type/DeltatarO growth, OD600, 18 h, hits give low values, screened at 18.75 µg/mL (by protocol).

| SMILES | survival |
| --- | --- |
| c1ccc2c(c1)ncn2CCn1cnc2ccccc21 | 100% (inactive) |
| CC(C)CN(CCNC(=O)c1cc(=O)[nH]c2ccc(S(=O)(=O)N3CCCCCC3)cc12)CC(C)C | 86% (inactive) |
| O=C(CSc1ncc2c(n1)-c1ccccc1N(Cc1ccccc1)S2(=O)=O)Nc1ccccc1 | -5% (active) |
| Cc1nn(C(C)C(=O)Nc2ccc(C(C)C)cc2)c(=O)c2c1sc1ccccc12 (stereo unspecified) | 58% (active) |
| O=C(CSc1nc2c([nH]c3ccccc32)c(=O)n1-c1cccc(C(F)(F)F)c1)N1CCCC1 | 71% (inactive) |
| O=C(Nc1cccs1)Nc1ccc(F)cc1F | 83% (inactive) |
| Cc1ccc(NC(=O)CCS(=O)(=O)c2cccc3nonc23)c(C)c1 | 99% (inactive) |
| CCOC(=O)CSc1nc(-c2ccc(OCC)cc2)cc(C(F)(F)F)c1C#N | 67% (inactive) |
| Cc1ccc(Cn2c(CCNC(=O)C(C)C)nc3ccccc32)cc1 | 78% (inactive) |
| CC1=C(c2ccc(C(C)C)cc2)S(=O)(=O)N=C1N1CCN(c2ccccc2F)CC1 | 85% (inactive) |
| COc1ccc(-c2cc(OC(=O)c3cccc(Cl)c3)c3c(C)oc(C)c3c(=O)c2)cc1 | 132% (inactive) |
| O=C(NCc1ccc2c(c1)CCN2C(=O)c1ccccc1)c1cc2ccccc2[nH]1 | 6% (active) |
| COc1ccc(OC)c(S(=O)(=O)NCC(c2ccco2)S(=O)(=O)c2ccccc2)c1 (stereo unspecified) | 94% (inactive) |
| O=C(CSc1nc(=O)n(Cc2ccncc2)c2c1CCC2)Nc1ccc(F)cc1F | 78% (inactive) |
| Nc1c(C(=O)c2ccc(F)cc2)sc(Nc2ccccc2F)c1S(=O)(=O)c1ccc(Br)cc1 | 67% (inactive) |
| COc1cc2nc(SCc3ccc(C)cc3)n3nc(CCn4nc(C)cc4C)nc3c2cc1OC | 58% (inactive) |
| COc1cccc(C(=O)Nc2cccc(OCc3cc(=O)n4c5c(sc4n3)CCCC5)c2)c1 | 51% (active) |
| CCC1CN(C(=O)NCc2ccc(F)cc2)c2ccccc2O1 (stereo unspecified) | 67% (inactive) |
| N#C/C(=C\c1cn(CC(=O)N2CCCC2)c2ccccc12)C(=O)NCc1ccc2c(c1)OCO2 | 66% (inactive) |
| O=C(CCNS(=O)(=O)c1cccc2nonc12)Nc1ccc(F)cc1 | 45% (active) |
| COc1ccc(CCNC(=O)Cn2c(=O)n(-c3ccccc3)c(=O)c3c(C)c(C)sc32)cc1OC | 84% (active) |
| Cc1cc(Cl)ccc1NC(=O)C(=O)NCc1ccco1 | 135% (inactive) |
| CC(=O)N1CCc2c(sc3c2c(=O)n(-c2cccc(Cl)c2C)c(=O)n3Cc2ccccc2C)C1 | 61% (inactive) |

| SMILES | survival |
| --- | --- |
| COc1ccccc1/C=C/c1nc(C#N)c(NC2CCCCC2)o1 | 85% (inactive) |
| COc1ccccc1CNc1nc2ccc(C)cc2n2nnnc12 | 17% (active) |
| Cc1c(C(=O)N2CCCCCC2)c(S(=O)(=O)Nc2ccc(OC(F)(F)F)cc2)c(C)n1C | 113% (inactive) |
| O=C(Nc1ccccc1C(=O)OCc1cc(=O)n2ccsc2n1)c1ccc(Cl)cc1 | 76% (inactive) |
| CCOc1cc(C2NC(=O)c3c(sc4c3CCN(C)C4)N2)ccc1OC(=O)c1ccc(F)cc1 (stereo unspecified) | 56% (inactive) |
| CCOC(=O)c1ccc(Nc2cc(-c3ccccc3)nc(C)n2)cc1 | 50% (inactive) |
| CCOc1ccc(OCC)c(-n2cnnn2)c1 | 71% (inactive) |
| CN(C)c1ccc(-c2nc3ccccn3c2NC2CCCC2)cc1 | 83% (inactive) |
| O=C(Cn1nc(Cc2ccncc2)c2ccccc2c1=O)Nc1cccc(C(F)(F)F)c1 | 71% (inactive) |
| Cc1nn(C)c2c1c(-c1ccccc1)cc(=O)n2Cc1ccccc1Cl | 88% (inactive) |
| COc1ccc(-c2noc(-c3ccc(NC4CCCCC4)c([N+](=O)[O-])c3)n2)cc1OC | 68% (inactive) |
| Cc1ccc2oc(C(=O)Nc3sc4c(c3C(=O)NCc3ccccc3)CCCC4)cc(=O)c2c1 | 66% (inactive) |
| O=C1OC(C(=O)Nc2cc(C(F)(F)F)ccc2Cl)Cc2ccccc21 (stereo unspecified) | 56% (active) |
| Cc1ccc(-c2nc3c(c(SCC(=O)N(C)c4ccccc4)n2)Cc2c(CO)cnc(C)c2O3)cc1 | 64% (inactive) |
| Cc1ccccc1NC(=O)c1c(NC(=O)C(C)Oc2cccc(Cl)c2)sc2c1CCCC2 (stereo unspecified) | 40% (active) |
| Cc1ccccc1N1CC(c2nc3ccccc3n2Cc2ccc(Br)cc2)CC1=O (stereo unspecified) | 25% (active) |
| COC(=O)c1ccc2c(=O)n(CCCCCC(=O)NCc3ccc(OC)cc3)c(=O)[nH]c2c1 | 71% (inactive) |
| COc1ccc(/C=C/c2nc(C#N)c(N3CCCCC3)o2)cc1OC | 76% (inactive) |
| CCn1c(CN2CCC(C)CC2)nc2cc(NC(=O)COc3ccc([N+](=O)[O-])cc3)ccc21 | 82% (inactive) |
| CCOc1ccccc1C(=O)Nc1ccccc1 | 65% (inactive) |
| CC(C)(C)OC(=O)N1CCC(c2c(C(=O)NC3CCCCC3)cnn2-c2cccc(F)c2)CC1 | 128% (inactive) |
| CC1CCc2nc(NC(=O)Cc3ccc(Cl)cc3)sc2C1 (stereo unspecified) | 46% (active) |
| COC(=O)c1ccccc1NC(=O)c1cnc(Nc2ccc(OC)cc2)c2ccccc12 | 61% (inactive) |
